Laboratory results from PubChem BioAssay AID1159580 (chemical genetic matrix, 2015).
Out of some 5,500 compounds screened, about 2,000 (36%) were called active. Inconclusive results (about 18%) are left out. No stated cut-off is given here; in the data, active means normalized growth mostly below about 0.91 (no sharp cut-off); inconclusive means no clear call, values can overlap the other calls; inactive means mostly above about 0.92. The list shows a part of the results.

Assay: chemical genetic growth profiling, strain panel (AID 1159580);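 further: tested at 20 µM; growth read once vehicle control cultures reached saturation at 30 °C; 1 = growth at the plate median or of vehicle wells; lower values mean less growth of the strain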
Settings: S. cerevisiae deletion strains, growth OD
[1] = locus YAR019C, strain CDC15, hits give low values
[2] = locus YBL105C, strain PKC1, hits give low values
[3] = locus YBR135W, strain CKS1, hits give low values
[4] = locus YBR136W, strain MEC1, hits give low values
[5] = locus YBR160W, strain CDC28, hits give low values
[6] = locus YDL017W, strain CDC7, hits give low values
[7] = locus YDL028C, strain MPS1, hits give low values
[8] = locus YDL101C, strain DUN1, hits give low values
[9] = locus YDL108W, strain KIN28, hits give low values
[10] = locus YDL132W, strain cdc53, hits give low values
[11] = locus YDL214C, strain PRR2, hits give low values
[12] = locus YDR052C, strain DBF4, hits give low values
[13] = locus YDR054C, strain cdc34, hits give low values
[14] = locus YDR226W, strain ADK1, hits give low values
[15] = locus YDR477W, strain SNF1, hits give low values
[16] = locus YER123W, strain YCK3, hits give low values
[17] = locus YER133W, strain GLC7, hits give low values
[18] = locus YFL009W, strain cdc4, hits give low values
[19] = locus YFL029C, strain CAK1, hits give low values
[20] = locus YFR003C, strain YPI1, hits give low values
[21] = locus YFR019W, strain FAB1, hits give low values
[22] = locus YFR028C, strain CDC14, hits give low values
[23] = locus YGR040W, strain KSS1, hits give low values
[24] = locus YGR052W, strain FMP48, hits give low values
[25] = locus YGR092W, strain DBF2, hits give low values
[26] = locus YHR030C, strain SLT2, hits give low values
[27] = locus YHR079C, strain IRE1, hits give low values
[28] = locus YHR082C, strain KSP1, hits give low values
[29] = locus YHR205W, strain SCH9, hits give low values
[30] = locus YIL147C, strain SLN1, hits give low values
[31] = locus YJL095W, strain BCK1, hits give low values
[32] = locus YJL128C, strain PBS2, hits give low values
[33] = locus YJL157C, strain FAR1, hits give low values
[34] = locus YJR016C, strain ILV3, hits give low values
[35] = locus YJR066W, strain TOR1 (second series), hits give low values
[36] = locus YJR066W, strain TOR1, hits give low values
[37] = locus YKL048C, strain ELM1, hits give low values
[38] = locus YKL067W, strain YNK1, hits give low values
[39] = locus YKL101W, strain HSL1, hits give low values
[40] = locus YKL193C, strain SDS22, hits give low values
[41] = locus YKL203C, strain TOR2, hits give low values
[42] = locus YLR113W, strain HOG1, hits give low values
[43] = locus YLR133W, strain CKI1, hits give low values
[44] = locus YLR403W, strain SFP1, hits give low values
[45] = locus YML070W, strain DAK1, hits give low values
[46] = locus YMR001C, strain CDC5, hits give low values
[47] = locus YMR205C, strain PFK2 (second series), hits give low values
[48] = locus YMR277W, strain FCP1, hits give low values
[49] = locus YNL006W, strain LST8, hits give low values
[50] = locus YNL020C, strain ARK1, hits give low values
[51] = locus YNL161W, strain CBK1, hits give low values
[52] = locus YNL183C, strain NPR1, hits give low values
[53] = locus YNL207W, strain RIO2, hits give low values
[54] = locus YNL222W, strain SSU72, hits give low values
[55] = locus YNL307C, strain MCK1 (second series), hits give low values
[56] = locus YOL078W, strain AVO1, hits give low values
[57] = locus YOL136C, strain PFK27, hits give low values
[58] = locus YOR061W, strain CKA2, hits give low values
[59] = locus YOR119C, strain RIO1, hits give low values
[60] = locus YOR231W, strain MKK1, hits give low values
[61] = locus YOR329C, strain SCD5, hits give low values
[62] = locus YPL031C, strain PHO85, hits give low values
[63] = locus YPL153C, strain RAD53, hits give low values
[64] = locus YPL204W, strain HRR25, hits give low values
[65] = locus YPL209C, strain IPL1, hits give low values
[66] = locus YPL256C, strain CLN2, hits give low values
[67] = locus YPR025C, strain CCL1, hits give low values
[68] = locus YPR106W, strain ISR1, hits give low values
[69] = locus YPR111W, strain DBF20, hits give low values
[70] = strain NNK1, hits give low values
[71] = strain TSCII, hits give low values

Measured: normalized growth

N/C(CSc1ccc(Cl)cc1)=N/OC(=O)c1ccc(C(F)(F)F)cc1
active: [1] 0.853 | [2] 0.895 | [3] 0.89 | [4] 0.889 | [5] 0.874 | [6] 0.893 | [7] 0.847 | [8] 0.867 | [9] 0.881 | [10] 0.886 | [13] 0.87 | [14] 0.867 | [18] 0.841 | [19] 0.853 | [21] 0.766 | [22] 0.86 | [26] 0.422 | [30] 0.876 | [34] 0.889 | [40] 0.885 | [42] 0.619 | [46] 0.866 | [48] 0.855 | [49] 0.892 | [53] 0.874 | [54] 0.872 | [56] 0.877 | [61] 0.9 | [65] 0.892 | [66] 0.647 | [67] 0.886 | [68] 0.875 | [69] 0.855 | [70] 0.862 | [71] 0.85
inactive: [11] 0.798 | [12] 0.912 | [15] 0.798 | [16] 0.774 | [17] 0.853 | [20] 0.908 | [23] 0.816 | [24] 0.838 | [25] 0.805 | [27] 0.739 | [28] 0.788 | [29] 0.604 | [31] 0.7 | [32] 0.889 | [33] 0.826 | [35] 0.687 | [36] 0.651 | [37] 0.953 | [38] 0.826 | [39] 0.863 | [41] 0.859 | [43] 0.822 | [44] 0.761 | [45] 0.852 | [47] 0.836 | [50] 0.836 | [51] 0.9 | [52] 0.82 | [55] 0.786 | [57] 0.852 | [58] 0.803 | [59] 0.845 | [60] 0.791 | [62] 0.807 | [63] 0.811 | [64] 0.786

N/C(CSc1ncccc1C(F)(F)F)=N/OC(=O)Nc1cccc(Cl)c1
inactive: [1] 1 | [2] 0.995 | [3] 0.969 | [4] 0.995 | [5] 0.995 | [6] 0.996 | [7] 0.988 | [8] 0.993 | [9] 0.996 | [10] 0.98 | [11] 0.877 | [12] 1 | [13] 0.987 | [14] 0.983 | [15] 0.857 | [16] 0.724 | [17] 0.82 | [18] 0.996 | [19] 0.992 | [20] 0.995 | [21] 0.946 | [22] 0.991 | [23] 0.881 | [24] 0.793 | [25] 0.836 | [27] 0.788 | [28] 0.946 | [29] 0.875 | [30] 0.995 | [31] 0.618 | [32] 0.967 | [33] 0.94 | [34] 0.989 | [35] 0.71 | [36] 0.841 | [37] 0.977 | [38] 0.897 | [39] 0.911 | [40] 0.987 | [41] 0.93 | [43] 0.926 | [44] 0.904 | [45] 0.837 | [46] 0.994 | [47] 0.916 | [48] 0.988 | [49] 1 | [50] 0.919 | [51] 0.986 | [53] 0.988 | [54] 0.997 | [55] 0.923 | [56] 0.994 | [57] 0.916 | [58] 0.931 | [59] 0.885 | [60] 0.749 | [61] 0.986 | [62] 0.836 | [63] 0.717 | [64] 0.78 | [65] 0.99 | [67] 0.988 | [68] 0.984 | [69] 0.974 | [70] 0.99 | [71] 0.991
active: [26] 0.582 | [42] 0.819 | [52] 0.384 | [66] 0.845
